TCR-CD3 inh – inhibitors of human TCR-CD3 interaction. TAMRA-labeled TCR probe fluorescence, biochemical. AID 651800. actives 0.37% (n = 360,000). inhibition, % at 9.4 µM; in the data active means inhibition above about 19%;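 further: recombinant mutant TCR 2C K166C tagged with TAMRA read by polarization; 0% = receptor in buffer alone and 100% = receptor with positive control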
PAFAH1B3 FP inh – inhibitors of human PAFAH1B3. Q15102. recombinant PAFAH1B3, FP-rhodamine probe, fluorescence polarization. inhibition, % at 3.39 µM. actives 0.28% (n = 340,000);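 active means inhibition above the screen-wide average of all tested compounds plus 3 SD, cut at about 25% in these data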;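 further: 0% = enzyme with DMSO only and 100% = wells lacking PAFAH1B3 protein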
pPAFAH FP inh – pPAFAH (human) enzyme inhibition. recombinant pPAFAH, FP-rhodamine probe fluorescence polarization. inhibition, % at 3.39 µM. actives 1.5% (n = 330,000);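 active means inhibition above the mean inhibition across the screen plus 3 SD, cut at about 25% in these data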;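 further: inhibitors block binding of the rhodamine activity-based probe so polarization drops; 0% = enzyme with DMSO and 100% = wells lacking pPAFAH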
Target sequence (Q13093 whole entry, looked up): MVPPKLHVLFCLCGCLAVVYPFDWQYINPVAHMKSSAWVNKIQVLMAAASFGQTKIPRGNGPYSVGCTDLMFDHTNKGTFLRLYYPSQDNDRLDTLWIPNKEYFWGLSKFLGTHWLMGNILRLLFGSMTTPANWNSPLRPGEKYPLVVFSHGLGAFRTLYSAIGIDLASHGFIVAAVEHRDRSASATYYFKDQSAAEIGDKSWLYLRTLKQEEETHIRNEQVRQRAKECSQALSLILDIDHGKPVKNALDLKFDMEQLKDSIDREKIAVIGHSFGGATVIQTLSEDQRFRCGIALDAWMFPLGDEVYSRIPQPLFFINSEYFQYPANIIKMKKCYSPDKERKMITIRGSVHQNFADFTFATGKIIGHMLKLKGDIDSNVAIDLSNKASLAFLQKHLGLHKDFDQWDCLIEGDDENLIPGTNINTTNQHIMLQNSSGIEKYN
PAFAH1B2 FP inh – inhibitors of human PAFAH1B2 | P68402 | recombinant PAFAH1B2, FP-rhodamine activity probe, fluorescence polarization | inhibition, % at 3.39 µM | actives 1.2% (n = 340,000);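 active means inhibition above the mean of all tested compounds plus 3 SD, cut at about 24% in these data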;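 further: 0% = enzyme with DMSO and 100% = wells lacking PAFAH1B2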
PAFAH2 FP inh – PAFAH2 (human) inhibition. inhibition, % at 3.39 µM. actives 0.99% (n = 340,000). AID 492956. recombinant PAFAH2, FP-rhodamine activity probe, fluorescence polarization;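 active means inhibition above the mean over all tested compounds plus 3 SD, cut at about 30% in these data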;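 further: inhibitors block probe labeling of enzyme so polarization drops; 0% = enzyme with DMSO and 100% = wells lacking PAFAH2 protein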
pPAFAH confirm – confirmation of human plasma PAF acetylhydrolase (pPAFAH) inhibitors. shares compounds with pPAFAH FP inh. recombinant pPAFAH, FP-Rh probe fluorescence polarization. inhibition, % at 3.39 µM. actives 72% (n = 2,300);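 active means mean inhibition of the triplicate above the hit cutoff set for the earlier primary screen, cut at about 25% in these data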;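 further: 0% = enzyme with DMSO and 100% = wells lacking pPAFAH enzyme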
Active calls of the source: *; nt = no result shown. An excerpt weighted towards active compounds, which were near 2.7% of everything screened.

SMILES	TCR-CD3 inh	PAFAH1B3 FP inh	pPAFAH FP inh	PAFAH1B2 FP inh	PAFAH2 FP inh	pPAFAH confirm
COc1ccccc1Nc1nc(NCCCCO)nc(N2CCCC2)n1	2	10	4	-1	4	nt
CC(C)(C)SCCNS(=O)(=O)c1ccccc1	6	-1	19	13	9	nt
Cc1cccc(C)c1NC(=O)CN(C)C(=O)c1cc(S(=O)(=O)N(C)C)ccc1N1CCCC1	3	7	35*	-3	2	4
O=C(O)COc1ccccc1-c1ccccc1	1	1	-1	16	3	nt
NC(=O)Cn1c(=O)n(Cc2ccco2)c(=O)c2c3c(sc21)CCCCC3	12	1	36*	0	13	15
C(=N\C(/N=C/c1ccco1)c1ccco1)/c1ccco1	2	14	13	0	6	nt
Cc1nc(S/C(=C/c2ccc(-c3cc(Cl)ccc3C)o2)C(=O)O)n[nH]1	3	25	47*	13	28	56*
CC(C)CN(C(=O)c1ccc(F)cc1F)c1c(N)n(CC(C)C)c(=O)[nH]c1=O	-4	3	-5	10	-7	nt
CC(C)(C)C(=O)NCCCc1nc2ccccc2n1CCCOc1ccc(Cl)cc1	3	0	23	10	5	nt
Oc1ccc(C2C[C@H]3CC[C@@H]2C3)cc1O (stereo not given in full)	-1	14	52*	75*	7	32*
O=[N+]([O-])c1cc(Br)cc(C=Nc2ccc3c(c2)OCO3)c1O	8	7	41*	6	18	52*
O=C(Nc1ccccc1)c1cccc(C(=O)Nc2ccccc2)n1	6	16	-2	1	-5	nt
COC(=O)C1=C(C)N(C)C(=NCc2ccc(C(F)(F)F)cc2)NC1c1ccc(Cl)cc1 (stereo not given)	7	nt	nt	nt	nt	nt
CCc1ccc(S(=O)(=O)/N=C2\C=C(Nc3ccc(O)cc3)C(=O)c3ccccc32)cc1	nt	66*	35*	31*	37*	33*
CC(Oc1ccc(Br)cc1)c1nc2c3ccccc3nc(=S)n2[nH]1 (stereo not given)	-8	3	8	-4	-1	nt
S=c1[nH]nc(COc2ccccc2)n1/N=C/c1ccc(Cl)cc1	4	14	nt	16	2	nt
COc1ccccc1Oc1c(C)oc2c(CN3CCN(CCO)CC3)c(O)ccc2c1=O	0	nt	41*	nt	nt	4
CN(C)S(=O)(=O)c1cccc(NC(=O)COC(=O)[C@H](Cc2ccccc2)NC(=O)c2ccco2)c1	1	4	-5	3	-2	nt
COc1ccc(-c2cc(C(F)(F)F)c(C#N)c(=O)[nH]2)cc1	-2	-4	-2	2	-5	nt
N#Cc1c(-c2cccc(Br)c2)cc(-c2ccco2)[nH]c1=O	0	7	45*	5	23	32*
O=C(CN1C(=O)C2CCCCC2C1=O)Nc1nc2ccc(F)cc2s1 (stereo not given)	1	4	6	1	5	nt
CC(C)[C@H](N)C(=O)N[C@H](C(=O)N1CCC2CCN(Cc3ccccc3)CC21)C(C)C (stereo not given in full)	8	nt	nt	nt	nt	nt
COc1ccccc1NC(=O)Cc1nc(=O)[nH]c(=O)[nH]1	7	nt	nt	nt	nt	nt
CCOc1ccc(S(=O)(=O)NCCC(=O)NCCc2ccc(OCC)c(OCC)c2)cc1	7	1	4	0	2	nt
CNC(=O)COC(=O)/C=C/c1ccco1	-4	6	5	-4	0	nt
SMILES	TCR-CD3 inh	PAFAH1B3 FP inh	pPAFAH FP inh	PAFAH1B2 FP inh	PAFAH2 FP inh	pPAFAH confirm
O=C(O)c1cccc(N2C(=O)c3cc([N+](=O)[O-])cc4cc([N+](=O)[O-])cc(c34)C2=O)c1	2	34*	45*	10	20	21
CCCCNc1c2c3c(cccc3n(C)c1=O)C(=O)c1ccccc1-2	nt	63*	43*	53*	75*	48*
O=C(Nc1cccc(-c2csc(Nc3ccc(Cl)cc3)n2)c1)c1cc([N+](=O)[O-])cc(C(F)(F)F)c1	8	49*	41*	39*	52*	21
O=C(COC(=O)c1ccc(O)cc1)NC(=O)NCc1ccccc1	3	8	4	5	11	nt
O=c1oc2c(O)c(O)cc3c(=O)oc4c(O)c(O)cc1c4c23	nt	68*	93*	88*	85*	92*
CN(C)c1ccc(NC2=C([N+](=O)[O-])CS(=O)(=O)C2)cc1	7	12	39*	2	3	7
COc1ccc(OC)c(-c2c3cc(O)c(=O)cc-3oc3cc(O)c(O)cc23)c1	nt	58*	93*	74*	73*	85*
CCOc1ccc(NS(=O)(=O)c2ccc3[nH]c(=O)oc3c2)cc1	-9	5	55*	3	5	52*
O=C1/C(=C/C=C/c2ccco2)SC(=S)N1c1ccc(O)cc1	10	7	83*	-4	17	41*
C[C@@]12CCC[C@@](C)(C(=O)O)C1CC[C@@]13C[C@@H](NCc4ccccc4)[C@@](C)(CCC12)C3 (stereo not given in full)	5	6	1	5	-4	nt
COc1ccc(C2=NOC(C(=O)Nc3ccc4c(c3)OCO4)C2)cc1OC (stereo not given)	3	13	8	1	9	nt
COc1ccccc1CCC(=O)OCC(=O)Nc1cccc(S(=O)(=O)N2CCCCC2)c1	-2	-2	17	1	7	nt
O=c1cc(-c2ccccc2)nc2c(-c3ccccc3)c(C(F)(F)F)[nH]n12	-5	nt	45*	nt	nt	54*
O=C(Oc1nsnc1N1CCOCC1)N1CCOCC1	-11	5	85*	5	31*	89*
Cc1ccccc1CNS(=O)(=O)c1ccc2c(c1)C(C)(C)C(=O)N2C	-8	4	7	-2	-2	nt
O=C(CCNC(=O)c1ccc([N+](=O)[O-])cc1)NCCc1ccccc1	0	6	0	4	-2	nt
O=C(O)/C=C/C(=O)c1c(-c2ccccc2)[nH]c2ccccc12	0	11	1	6	3	nt
CCc1nc2ccc(C(=O)NCCOc3ccc(OC)cc3)cn2c1N(C=O)Cc1ccc(OC)cc1	-2	nt	nt	nt	nt	nt
Cc1ccc(C(=O)Nc2ccccc2C(=O)N2CC(C)OC(C)C2)cc1 (stereo not given)	2	nt	nt	nt	nt	nt
O=C(O)CN1C(=O)/C(=C\c2cc(Br)ccc2OCc2ccccc2Cl)SC1=S	13	9	45*	2	24	75*
CC(=O)N(C)C1=C(O)c2ccccc2C(=O)C1=O	-4	4	2	0	-2	nt
CCOc1ccc(CCNC(=O)c2cccc(NC3=NC4CS(=O)(=O)CC4S3)c2)cc1 (stereo not given)	0	-1	3	1	-4	nt
CC1CCN(C(=O)c2ccc3c(c2NCCO)C(=O)c2ccccc2C3=O)CC1	-28	-4	12	-1	-2	nt
CCc1ccc(S(=O)(=O)/N=C2\C=C(Nc3cccc(C(=O)O)c3)C(=O)c3ccccc32)cc1	1	63*	37*	39*	62*	40*

From PubChem
